Results filed as inconclusive are left out. The source made the active and inactive calls. Unless noted, the call rests on the fitted dose curve; in most records, active means well fitted curve in the direction sought with a large enough effect in the repeat runs; inconclusive means weak or mixed curves; inactive means no such curve, though single readings can be large; an effect the other way counts as inactive or inconclusive.
How the values were obtained:
[1] = qHTS assay for small molecules that induce genotoxicity in human embryonic kidney cells expressing luciferase-tagged ATAD5 (AID 651632); further: nearly all actives have a fitted effect of over 15% in size
Procedure, shortened: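 Test compounds were delivered by pin tool onto HEK293T reporter cells (2,000/well) expressing ATAD5 fused to luciferase. After 16 hr at 37C, 5% CO2, Amplite was added for 30 min at room temperature and luminescence was measured.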

[2] = qHTS assay for small molecule agonists of the p53 signaling pathway - cell viability (AID 651633; calls by dose curve; further: nearly all actives have a fitted effect of over 30% in size; further: potency means the concentration at half of the fitted maximal effect)
Procedure, shortened: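 Viability counter-read: CellTiter-Glo luminescence (30 min, room temperature) in the same p53RE-bla plates. These plates had been exposed to compounds for 16 h at 37 C.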

[3] = qHTS assay for small molecules that induce genotoxicity in human embryonic kidney cells expressing luciferase-tagged ATAD5 - cell viability (AID 651634; calls by dose curve; further: nearly all actives have a fitted effect of over 25% in size; further: potency means the concentration at half of the fitted maximal effect)
Procedure, shortened: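 Quantitative high-throughput format. HEK293T cells expressing ATAD5 fused to luciferase were plated at 2,000 cells/well and treated 15.5 hr with compound versus DMSO. Viability was determined by fluorescent live-cell protease substrate, 30 min at 37C.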

[4] = qHTS assay for small molecule disruptors of the mitochondrial membrane potential - cell viability (AID 720634; calls by dose curve;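 further: human HepG2 liver cancer cells; series mostly up to about 83 µM; nearly all actives have a fitted effect of over 20% in size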)
Procedure, shortened: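 Same-well counter-screen: following the MMP dye addition, CellTiter-Glo was added to 1 hr compound-treated HepG2 cells and luminescence read after 30 min at room temperature.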

[5] = qHTS assay to test for compound auto fluorescence at 590 nm (red) in HepG2 cells (AID 720674)
Procedure, shortened: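 Red autofluorescence (Ex/Em 540/590 nm, Rose Bengal sodium equivalents) was measured in HepG2 cells, 2,000 per well in MEM plus 10% FBS, plated overnight at 37 C. Readings were taken 1 hr after adding 23 nL compound or DMSO, at 37 C and 5% CO2.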

[6] = qHTS assay to test for compound auto fluorescence at 460 nm (blue) in HEK293 cells (AID 720678)
Procedure, shortened: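 Triamterene serves as the blue fluorophore standard. Compound signal at 405/460 nm is read in HEK293 wells (2,000 cells, 10% dialyzed FBS) after overnight treatment at 37C.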

[7] = qHTS assay to test for compound auto fluorescence at 590 nm (red) in HEK293 cells (AID 720679)
Procedure, shortened: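 We plated HEK293 cells in 10% dialyzed FBS medium, let them adhere for 4-5 hr, then added 23 nL compound. Overnight at 37C and 5% CO2 preceded fluorescence measurement at 540/590nm.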

[8] = qHTS assay to test for compound auto fluorescence at 535 nm (green) in HEK293 cells (AID 720680)
[9] = qHTS assay to test for compound auto fluorescence at 535 nm (green) in HEK293 cell free culture (AID 720682)
Procedure, shortened: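 Cell-free medium (DMEM, 10% FBS) receives compound or DMSO by pintool. Plate read directly at Ex 485/Em 535 nm. Signal converted to fluorescein equivalency.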

[10] = qHTS assay to test for compound auto fluorescence at 590 nm (red) in HEK293 cell free culture (AID 720683)
Procedure, shortened: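 Red-channel autofluorescence of compounds in culture medium (DMEM, 10% FBS), no cells, measured at 540/590 nm. Rose Bengal sodium is the reference fluorophore for equivalence.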

[11] = qHTS assay to test for compound auto fluorescence at 590 nm (red) in HepG2 cell free culture (AID 720684)
Procedure, shortened: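 Cell-free; medium MEM + 10% FBS; compound or DMSO added by pintool; read Ex 540/Em 590 nm; Rose Bengal sodium as red reference fluorophore.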

[12] = qHTS assay to test for compound auto fluorescence at 460 nm (blue) in HepG2 cell free culture (AID 720685)
Procedure, shortened: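 Cell-free plates of MEM plus 10% FBS received 23 nL compound or DMSO vehicle; blue-channel (405/460 nm) intensity scored against triamterene as reference fluorophore.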

[13] = qHTS assay to test for compound auto fluorescence at 460 nm (blue) in HepG2 cells (AID 720687)
Procedure, shortened: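 Blue-channel autofluorescence (Ex/Em 405/460 nm, triamterene-equivalent) was measured after 1 hr compound exposure at 37 C, 5% CO2. Cells were HepG2, plated overnight at 37 C in MEM plus 10% FBS.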

[14] = qHTS assay to identify small molecule antagonists of the estrogen receptor alpha (ER-alpha) signaling pathway using the BG1 cell line - cell viability counter screen (AID 743081);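 further: compound given together with 17beta-estradiol as the ER stimulus; nearly all actives have a fitted effect of over 45% in size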; further: potency means the concentration at half of the fitted maximal effect
Aromatase (Homo sapiens) = Aromatase (Homo sapiens) (UniProt P11511); test: qHTS assay to identify aromatase inhibitors (AID 743083); further: nearly all actives have a fitted effect of over 55% in size; further: potency means the concentration at half of the fitted maximal effect
Sequence of Aromatase (Homo sapiens) (P11511 whole entry, looked up): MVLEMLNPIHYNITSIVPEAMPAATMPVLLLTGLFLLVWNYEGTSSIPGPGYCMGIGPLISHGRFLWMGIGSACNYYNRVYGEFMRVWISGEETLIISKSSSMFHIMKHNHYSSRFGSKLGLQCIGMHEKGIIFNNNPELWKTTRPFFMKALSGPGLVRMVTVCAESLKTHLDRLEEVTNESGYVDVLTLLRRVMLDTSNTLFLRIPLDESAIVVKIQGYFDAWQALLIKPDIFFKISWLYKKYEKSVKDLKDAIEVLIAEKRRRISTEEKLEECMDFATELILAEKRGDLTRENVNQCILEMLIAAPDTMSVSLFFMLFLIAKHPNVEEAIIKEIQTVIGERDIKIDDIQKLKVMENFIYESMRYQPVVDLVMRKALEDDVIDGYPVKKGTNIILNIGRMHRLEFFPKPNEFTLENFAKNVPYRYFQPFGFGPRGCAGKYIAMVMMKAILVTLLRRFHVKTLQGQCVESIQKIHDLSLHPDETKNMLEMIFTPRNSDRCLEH

[15] = target: Acetylcholinesterase (Homo sapiens) (UniProt P22303); test: Acetylcholinesterase (AChE) small molecule antagonists: colormetric cell-based qHTS assay (AID 1347395; calls by dose curve; further: nearly all actives have a fitted effect of over 30% in size)
Sequence of Acetylcholinesterase (Homo sapiens) (P22303 whole entry, looked up): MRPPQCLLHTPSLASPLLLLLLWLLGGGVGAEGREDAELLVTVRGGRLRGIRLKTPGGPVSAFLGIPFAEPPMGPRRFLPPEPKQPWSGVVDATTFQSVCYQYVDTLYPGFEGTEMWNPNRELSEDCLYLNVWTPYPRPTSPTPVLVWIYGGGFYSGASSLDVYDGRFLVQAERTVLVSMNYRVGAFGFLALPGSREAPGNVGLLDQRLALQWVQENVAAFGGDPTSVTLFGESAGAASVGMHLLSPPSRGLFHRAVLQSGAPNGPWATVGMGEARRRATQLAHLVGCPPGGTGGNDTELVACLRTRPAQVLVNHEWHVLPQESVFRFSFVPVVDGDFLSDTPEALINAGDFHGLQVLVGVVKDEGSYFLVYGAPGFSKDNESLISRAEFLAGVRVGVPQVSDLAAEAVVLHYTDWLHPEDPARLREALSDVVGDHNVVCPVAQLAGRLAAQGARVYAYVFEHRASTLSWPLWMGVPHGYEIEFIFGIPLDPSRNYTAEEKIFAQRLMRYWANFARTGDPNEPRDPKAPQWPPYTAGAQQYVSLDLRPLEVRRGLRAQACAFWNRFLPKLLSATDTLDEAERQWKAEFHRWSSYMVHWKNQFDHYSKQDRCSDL
Procedure, shortened: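 SH-SY5Y cells; cpd 30 min 37 C; + DTNB/acetylthiocholine, 90 min 37 C; colorimetric thiocholine read; qHTS.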

[16] = target: Acetylcholinesterase (Homo sapiens) (UniProt P22303); test: Acetylcholinesterase (AChE) small molecule antagonists: enzyme-based qHTS assay (AID 1347397; calls by dose curve; further: nearly all actives have a fitted effect of over 55% in size); conditions: Potency: AChE enzyme activity inhibition; outcome: AChE enzyme activity inhibition
Procedure, shortened: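 Colorimetric DTNB readout of acetylthiocholine hydrolysis, 10 min at room temperature, after 30 min room-temperature exposure of 50 mU/mL recombinant human enzyme to compound; DMSO vehicle control.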

[17] = target: Acetylcholinesterase (Homo sapiens) (UniProt P22303); test: Acetylcholinesterase (AChE) small molecule antagonists: fluorescence cell-based qHTS assay (AID 1347398; calls by dose curve; further: nearly all actives have a fitted effect of over 50% in size); conditions: Potency: AChE activity; outcome: AChE activity
Procedure, shortened: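 Cellular AChE activity read as thiocholine from acetylthiocholine hydrolysis, detected by Thiolite Green fluorescence at 490/520 nm after 40 min at room temperature. Compounds were pre-incubated 30 min at 37 C on adherent SH-SY5Y cells.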

[18] = qHTS assay to identify aromatase inhibitors - cell viability counter screen (AID 743084);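 further: cells stimulated with testosterone during compound exposure; nearly all actives have a fitted effect of over 55% in size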
[19] = target: Aryl hydrocarbon receptor (Homo sapiens) (UniProt P35869); test: qHTS assay to identify small molecule that activate the aryl hydrocarbon receptor (AhR) signaling pathway (AID 743085); further: nearly all actives have a fitted effect of over 15% in size; further: potency means the concentration at half of the fitted maximal effect
Sequence of Aryl hydrocarbon receptor (Homo sapiens) (P35869 whole entry, looked up): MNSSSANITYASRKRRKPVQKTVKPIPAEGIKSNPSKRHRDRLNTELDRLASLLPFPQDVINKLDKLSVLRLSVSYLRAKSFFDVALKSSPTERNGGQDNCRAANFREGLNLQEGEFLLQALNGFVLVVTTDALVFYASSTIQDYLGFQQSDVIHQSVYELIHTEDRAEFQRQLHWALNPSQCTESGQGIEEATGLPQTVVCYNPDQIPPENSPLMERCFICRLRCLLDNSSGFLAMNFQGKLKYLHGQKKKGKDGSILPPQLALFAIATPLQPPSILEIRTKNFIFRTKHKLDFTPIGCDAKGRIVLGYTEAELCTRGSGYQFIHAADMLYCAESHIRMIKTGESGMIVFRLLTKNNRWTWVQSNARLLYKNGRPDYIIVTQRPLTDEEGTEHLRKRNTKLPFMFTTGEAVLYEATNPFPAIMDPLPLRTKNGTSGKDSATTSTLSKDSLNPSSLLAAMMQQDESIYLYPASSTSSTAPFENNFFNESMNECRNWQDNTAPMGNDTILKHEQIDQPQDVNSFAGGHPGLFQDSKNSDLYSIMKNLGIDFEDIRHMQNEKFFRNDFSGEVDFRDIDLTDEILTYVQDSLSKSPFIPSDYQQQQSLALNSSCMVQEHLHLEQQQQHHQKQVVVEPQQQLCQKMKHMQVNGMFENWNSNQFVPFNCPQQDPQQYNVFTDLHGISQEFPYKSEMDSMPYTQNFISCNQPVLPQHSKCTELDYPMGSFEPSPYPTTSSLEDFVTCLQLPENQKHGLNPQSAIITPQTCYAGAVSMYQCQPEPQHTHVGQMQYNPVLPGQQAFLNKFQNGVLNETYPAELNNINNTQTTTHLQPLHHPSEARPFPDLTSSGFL
Procedure, shortened: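 Luminescence read-out: ONE-Glo reagent, 30 min at room temperature, in HG2L7.5c1 HepG2 reporter cells treated 24 h at 37C. Viability was measured beforehand by CellTiter-Fluor fluorescence after 30 min at 37C.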

Measured: Potency

COC(COC(N)=O)C1=C(N2CC2)C(=O)C(C)=C(N2CC2)C1=O (stereo unspecified)
active: [2] 7.5 µM | [14] 6.68 µM | Aromatase (Homo sapiens) 21.1 µM
not listed: [15] | [16] | [17] | [18] | [19]
inactive: all other assays above

CC(=O)OC(C)=O
inactive: [15] | [16] | [17]

C[C@@H]1[C@H](O)[C@@H](C)/C=C/C=C/CC/C=C/C=C/C=C/C=C/[C@H](O[C@H]2O[C@@H](C)[C@H](O)[C@@H](N)[C@H]2O)CC2O[C@](O)(C[C@@H](O)[C@H](O)CC[C@@H](O)C[C@@H](O)C[C@@H](O)CC(=O)O[C@H]1C)C[C@H](O)[C@H]2C(=O)O
not listed: [11] | [14] | [15] | [16] | [17]
inactive: all other assays above

C[C@@H](N)C(=O)c1ccccc1
not listed: [15] | [16] | [17] | [19]
inactive: all other assays above

Cc1ccc(C)cc1
inactive: Aromatase (Homo sapiens) | [15] | [16] | [17]

CNc1ccc(C(=O)CC(O)CCC(C)C2OC(=O)CC(O)CC(=O)CC(O)CC(O)CC(O)CC(O)CC3(O)CC(O)C(C(=O)OC)C(CC(O[C@@H]4O[C@H](C)[C@@H](O)[C@H](N)[C@@H]4O)/C=C/C=C/C=C/C=C/C=C/C=C/C=C/C2C)O3)cc1 (stereo partly specified)
not listed: [15] | [16] | [17]
inactive: all other assays above

C[C@]12CCC(=O)C[C@@H]1CC[C@@H]1[C@@H]2CC[C@@]2(C)[C@H]1CC[C@]2(C)O
not listed: [2] | [7] | [15] | [16] | [17]
inactive: all other assays above

Cc1c(N)cccc1N
active: [19] 27.9 µM
inactive: Aromatase (Homo sapiens) | [15] | [16]

COC(=O)[C@]12CCC(C)(C)C[C@H]1[C@H]1C(=O)C=C3[C@@]4(C)C=C(C#N)C(=O)C(C)(C)[C@@H]4CC[C@@]3(C)[C@]1(C)CC2
inactive: [4] | [5] | [6] | [7] | [8] | [9] | [10] | [11] | [12] | [13]
active: [2] 1.33 µM | [3] 2.98 µM

c1ccc(-c2ccccc2-c2ccccc2)cc1
inactive: [15] | [16] | [17]

Clc1cc(Cl)c(-c2c(Cl)c(Cl)cc(Cl)c2Cl)cc1Cl
inactive: [15] | [16] | [17]

CCNC1(c2cccs2)CCCCC1=O (stereo unspecified)
not listed: [15] | [16] | [17]
inactive: all other assays above

COc1cc2c(cc1OC)[C@@H]1CC(=O)[C@@H](CC(C)C)CN1CC2
inactive: Aromatase (Homo sapiens) | [19] | [15] | [16] | [17]

C1CN(P2(N3CC3)=NP(N3CC3)(N3CC3)=NP(N3CC3)(N3CC3)=N2)CCO1 (stereo unspecified)
not listed: [15] | [16] | [17]
inactive: all other assays above

N#CC1(N2CCCCC2)CCCCC1
not listed: [15] | [16] | [17]
inactive: all other assays above

CNC(=O)Oc1ccc2c(c1)[C@]1(C)CCN(C)[C@@H]1N2C
inactive: Aromatase (Homo sapiens) | [19]

O=C1CCO1
not listed: [15] | [16] | [17]
inactive: all other assays above

CC(C)C[C@H]1C(=O)N2CCC[C@H]2[C@]2(O)O[C@](NC(=O)[C@@H]3C[C@@H]4c5cccc6[nH]cc(c56)C[C@H]4N(C)C3)(C(C)C)C(=O)N12
not listed: [3] | [14] | [15] | [16] | [17] | [19]
inactive: all other assays above

COc1ccc(OC)c(C[C@H](C)N)c1
not listed: [2] | [13] | [15] | [16] | [17]
inactive: all other assays above
